Results from the supplement of paper PMC4022240.
± gives the standard deviation.

T1: HaloTag-ATRX ADD domain (163-292)
T1 chain: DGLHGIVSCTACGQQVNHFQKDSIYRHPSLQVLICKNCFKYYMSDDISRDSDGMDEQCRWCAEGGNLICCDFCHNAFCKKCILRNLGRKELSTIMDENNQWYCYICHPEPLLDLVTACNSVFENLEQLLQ


Target: T1, HaloTag-ATRX ADD domain (163-292)
Assay: peptide microarray binding signal (635 nm), min-max normalized on array (fraction of array maximum); higher = stronger binding
Settings: peptide region: Unmod H1 variant; binder concentration: 50 nM
Method in brief: (§1)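 Histone 13-mer peptide–cellulose conjugates were printed in triplicate on nitrocellulose with a Cy3 tracer, then blocked overnight at 4°C. Arrays were probed for 1 h at 4°C with biotin-labelled HaloTag reader fusions (10 nM to 1 μM) plus streptavidin-Alexa Fluor 647, or with rabbit histone antibodies (1:10,000 to 1:2,000) plus anti-rabbit Alexa 647. An Axon GenePix 4000B scanned 635 nm for signal and 532 nm for misprints. Binding signal is the triplicate-spot mean intensity, min-max scaled per library.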

Binder | peptide microarray binding signal
KTAKPKKAAPKKK [Unmod H1 variant K T A K P K K A A P K K K] | 0.01737 ± 0.0001
TKPKTAKPKKAAP [Unmod H1 variant T K P K T A K P K K A A P] | 0.0172 ± 0.00023
GAAKRKASGPPVS [Unmod H1 variant G A A K R K A S G P P V S] | 0.0168 ± 0.00018
SETAPAAPAAPAP [Unmod H1 variant S E T A P A A P A A P A P] | 0.0194 ± 0.0011
TKPGASKVATKTK [Unmod H1 variant T K P G A S K V A T K T K] | 0.0164 ± 0.00041

Same assay, conditions: peptide region: Unmod H1 variant; binder concentration: 500 nM

Binder | peptide microarray binding signal
KTAKPKKAAPKKK [Unmod H1 variant K T A K P K K A A P K K K] | 0.00729 ± 0.00021
TKPKTAKPKKAAP [Unmod H1 variant T K P K T A K P K K A A P] | 0.0103 ± 0.00048
GAAKRKASGPPVS [Unmod H1 variant G A A K R K A S G P P V S] | 0.00757 ± 0.00056
SETAPAAPAAPAP [Unmod H1 variant S E T A P A A P A A P A P] | 0.00995 ± 0.00098
TKPGASKVATKTK [Unmod H1 variant T K P G A S K V A T K T K] | 0.0137 ± 0.0012

These binders were tested against HaloTag-ING2 PHD (mouse Ing2 200-280) in the same assay as above. Settings: peptide region: Unmod H1 variant; binder concentration: 10 nM.
Method in brief: as §1

Binder | peptide microarray binding signal
KTAKPKKAAPKKK [Unmod H1 variant K T A K P K K A A P K K K] | 0.00203 ± 5.4e-05
TKPKTAKPKKAAP [Unmod H1 variant T K P K T A K P K K A A P] | 0.00173 ± 2.1e-05
GAAKRKASGPPVS [Unmod H1 variant G A A K R K A S G P P V S] | 0.00245 ± 5e-05
SETAPAAPAAPAP [Unmod H1 variant S E T A P A A P A A P A P] | 0.00394 ± 0.0003
TKPGASKVATKTK [Unmod H1 variant T K P G A S K V A T K T K] | 0.00215 ± 5e-05

Same assay, conditions: peptide region: Unmod H1 variant; binder concentration: 100 nM

Binder | peptide microarray binding signal
KTAKPKKAAPKKK [Unmod H1 variant K T A K P K K A A P K K K] | 0.00532 ± 0.00022
TKPKTAKPKKAAP [Unmod H1 variant T K P K T A K P K K A A P] | 0.00567 ± 0.00041
GAAKRKASGPPVS [Unmod H1 variant G A A K R K A S G P P V S] | 0.00822 ± 0.00024
SETAPAAPAAPAP [Unmod H1 variant S E T A P A A P A A P A P] | 0.00418 ± 0.00041
TKPGASKVATKTK [Unmod H1 variant T K P G A S K V A T K T K] | 0.00694 ± 0.00026

Each binder was assayed against anti-H3K4me3 antibody ab8580 in the same assay as above. Settings: peptide region: Unmod H1 variant; binder concentration: 1:2,000 dilution.
Method in brief: as §1

Binder | peptide microarray binding signal
KTAKPKKAAPKKK [Unmod H1 variant K T A K P K K A A P K K K] | 0.000755 ± 3e-05
TKPKTAKPKKAAP [Unmod H1 variant T K P K T A K P K K A A P] | 0.00108 ± 6.8e-05
GAAKRKASGPPVS [Unmod H1 variant G A A K R K A S G P P V S] | 0.000793 ± 1.2e-05
SETAPAAPAAPAP [Unmod H1 variant S E T A P A A P A A P A P] | 0.00274 ± 0.001
TKPGASKVATKTK [Unmod H1 variant T K P G A S K V A T K T K] | 0.00117 ± 0.00015

Same assay, conditions: peptide region: Unmod H1 variant; binder concentration: 1:10,000 dilution

Binder | peptide microarray binding signal
KTAKPKKAAPKKK [Unmod H1 variant K T A K P K K A A P K K K] | 0.000913 ± 1.6e-05
TKPKTAKPKKAAP [Unmod H1 variant T K P K T A K P K K A A P] | 0.00097 ± 9.9e-06
GAAKRKASGPPVS [Unmod H1 variant G A A K R K A S G P P V S] | 0.000799 ± 8.3e-06
SETAPAAPAAPAP [Unmod H1 variant S E T A P A A P A A P A P] | 0.00337 ± 0.00036
TKPGASKVATKTK [Unmod H1 variant T K P G A S K V A T K T K] | 0.00097 ± 9.9e-06

The binders below were run against anti-H3K9me3 antibody ab8898 in the same assay as above. Settings: peptide region: Unmod H1 variant; binder concentration: 1:2,000 dilution.
Method in brief: as §1

Binder | peptide microarray binding signal
KTAKPKKAAPKKK [Unmod H1 variant K T A K P K K A A P K K K] | 0.000121 ± 1.3e-06
TKPKTAKPKKAAP [Unmod H1 variant T K P K T A K P K K A A P] | 0.000227 ± 4.1e-06
GAAKRKASGPPVS [Unmod H1 variant G A A K R K A S G P P V S] | 0.000211 ± 4.5e-06
SETAPAAPAAPAP [Unmod H1 variant S E T A P A A P A A P A P] | 0.00159 ± 8.6e-05
TKPGASKVATKTK [Unmod H1 variant T K P G A S K V A T K T K] | 0.000302 ± 6.2e-06

Same assay, conditions: peptide region: Unmod H1 variant; binder concentration: 1:10,000 dilution

Binder | peptide microarray binding signal
KTAKPKKAAPKKK [Unmod H1 variant K T A K P K K A A P K K K] | 0.000577 ± 6.2e-06
TKPKTAKPKKAAP [Unmod H1 variant T K P K T A K P K K A A P] | 0.000577 ± 6.2e-06
GAAKRKASGPPVS [Unmod H1 variant G A A K R K A S G P P V S] | 0.000634
SETAPAAPAAPAP [Unmod H1 variant S E T A P A A P A A P A P] | 0.00167 ± 2.8e-05
TKPGASKVATKTK [Unmod H1 variant T K P G A S K V A T K T K] | 0.000692 ± 7.3e-06
